Data taken from the supplement of paper PMC11732987, “Enantioselective OTUD7B fragment discovery through chemoproteomics screening and high-throughput optimisation” (Communications Chemistry, 2025).

Legend:
Assay in all cases: log2 ratio of Biotin-Ahx-Ub-VS probe labelling (fragment/DMSO); higher = less target engagement (more negative = stronger competition), active = hit call of the paper (q ≤ 0.05, log2 ratio ≤ -1)
Settings in all cases: compound concentration: 200 uM; treatment time: 3 h
USP34 = USP34 (UniProt Q70CQ2)
USP34, sequence (Q70CQ2 whole entry, the tested form may be a part): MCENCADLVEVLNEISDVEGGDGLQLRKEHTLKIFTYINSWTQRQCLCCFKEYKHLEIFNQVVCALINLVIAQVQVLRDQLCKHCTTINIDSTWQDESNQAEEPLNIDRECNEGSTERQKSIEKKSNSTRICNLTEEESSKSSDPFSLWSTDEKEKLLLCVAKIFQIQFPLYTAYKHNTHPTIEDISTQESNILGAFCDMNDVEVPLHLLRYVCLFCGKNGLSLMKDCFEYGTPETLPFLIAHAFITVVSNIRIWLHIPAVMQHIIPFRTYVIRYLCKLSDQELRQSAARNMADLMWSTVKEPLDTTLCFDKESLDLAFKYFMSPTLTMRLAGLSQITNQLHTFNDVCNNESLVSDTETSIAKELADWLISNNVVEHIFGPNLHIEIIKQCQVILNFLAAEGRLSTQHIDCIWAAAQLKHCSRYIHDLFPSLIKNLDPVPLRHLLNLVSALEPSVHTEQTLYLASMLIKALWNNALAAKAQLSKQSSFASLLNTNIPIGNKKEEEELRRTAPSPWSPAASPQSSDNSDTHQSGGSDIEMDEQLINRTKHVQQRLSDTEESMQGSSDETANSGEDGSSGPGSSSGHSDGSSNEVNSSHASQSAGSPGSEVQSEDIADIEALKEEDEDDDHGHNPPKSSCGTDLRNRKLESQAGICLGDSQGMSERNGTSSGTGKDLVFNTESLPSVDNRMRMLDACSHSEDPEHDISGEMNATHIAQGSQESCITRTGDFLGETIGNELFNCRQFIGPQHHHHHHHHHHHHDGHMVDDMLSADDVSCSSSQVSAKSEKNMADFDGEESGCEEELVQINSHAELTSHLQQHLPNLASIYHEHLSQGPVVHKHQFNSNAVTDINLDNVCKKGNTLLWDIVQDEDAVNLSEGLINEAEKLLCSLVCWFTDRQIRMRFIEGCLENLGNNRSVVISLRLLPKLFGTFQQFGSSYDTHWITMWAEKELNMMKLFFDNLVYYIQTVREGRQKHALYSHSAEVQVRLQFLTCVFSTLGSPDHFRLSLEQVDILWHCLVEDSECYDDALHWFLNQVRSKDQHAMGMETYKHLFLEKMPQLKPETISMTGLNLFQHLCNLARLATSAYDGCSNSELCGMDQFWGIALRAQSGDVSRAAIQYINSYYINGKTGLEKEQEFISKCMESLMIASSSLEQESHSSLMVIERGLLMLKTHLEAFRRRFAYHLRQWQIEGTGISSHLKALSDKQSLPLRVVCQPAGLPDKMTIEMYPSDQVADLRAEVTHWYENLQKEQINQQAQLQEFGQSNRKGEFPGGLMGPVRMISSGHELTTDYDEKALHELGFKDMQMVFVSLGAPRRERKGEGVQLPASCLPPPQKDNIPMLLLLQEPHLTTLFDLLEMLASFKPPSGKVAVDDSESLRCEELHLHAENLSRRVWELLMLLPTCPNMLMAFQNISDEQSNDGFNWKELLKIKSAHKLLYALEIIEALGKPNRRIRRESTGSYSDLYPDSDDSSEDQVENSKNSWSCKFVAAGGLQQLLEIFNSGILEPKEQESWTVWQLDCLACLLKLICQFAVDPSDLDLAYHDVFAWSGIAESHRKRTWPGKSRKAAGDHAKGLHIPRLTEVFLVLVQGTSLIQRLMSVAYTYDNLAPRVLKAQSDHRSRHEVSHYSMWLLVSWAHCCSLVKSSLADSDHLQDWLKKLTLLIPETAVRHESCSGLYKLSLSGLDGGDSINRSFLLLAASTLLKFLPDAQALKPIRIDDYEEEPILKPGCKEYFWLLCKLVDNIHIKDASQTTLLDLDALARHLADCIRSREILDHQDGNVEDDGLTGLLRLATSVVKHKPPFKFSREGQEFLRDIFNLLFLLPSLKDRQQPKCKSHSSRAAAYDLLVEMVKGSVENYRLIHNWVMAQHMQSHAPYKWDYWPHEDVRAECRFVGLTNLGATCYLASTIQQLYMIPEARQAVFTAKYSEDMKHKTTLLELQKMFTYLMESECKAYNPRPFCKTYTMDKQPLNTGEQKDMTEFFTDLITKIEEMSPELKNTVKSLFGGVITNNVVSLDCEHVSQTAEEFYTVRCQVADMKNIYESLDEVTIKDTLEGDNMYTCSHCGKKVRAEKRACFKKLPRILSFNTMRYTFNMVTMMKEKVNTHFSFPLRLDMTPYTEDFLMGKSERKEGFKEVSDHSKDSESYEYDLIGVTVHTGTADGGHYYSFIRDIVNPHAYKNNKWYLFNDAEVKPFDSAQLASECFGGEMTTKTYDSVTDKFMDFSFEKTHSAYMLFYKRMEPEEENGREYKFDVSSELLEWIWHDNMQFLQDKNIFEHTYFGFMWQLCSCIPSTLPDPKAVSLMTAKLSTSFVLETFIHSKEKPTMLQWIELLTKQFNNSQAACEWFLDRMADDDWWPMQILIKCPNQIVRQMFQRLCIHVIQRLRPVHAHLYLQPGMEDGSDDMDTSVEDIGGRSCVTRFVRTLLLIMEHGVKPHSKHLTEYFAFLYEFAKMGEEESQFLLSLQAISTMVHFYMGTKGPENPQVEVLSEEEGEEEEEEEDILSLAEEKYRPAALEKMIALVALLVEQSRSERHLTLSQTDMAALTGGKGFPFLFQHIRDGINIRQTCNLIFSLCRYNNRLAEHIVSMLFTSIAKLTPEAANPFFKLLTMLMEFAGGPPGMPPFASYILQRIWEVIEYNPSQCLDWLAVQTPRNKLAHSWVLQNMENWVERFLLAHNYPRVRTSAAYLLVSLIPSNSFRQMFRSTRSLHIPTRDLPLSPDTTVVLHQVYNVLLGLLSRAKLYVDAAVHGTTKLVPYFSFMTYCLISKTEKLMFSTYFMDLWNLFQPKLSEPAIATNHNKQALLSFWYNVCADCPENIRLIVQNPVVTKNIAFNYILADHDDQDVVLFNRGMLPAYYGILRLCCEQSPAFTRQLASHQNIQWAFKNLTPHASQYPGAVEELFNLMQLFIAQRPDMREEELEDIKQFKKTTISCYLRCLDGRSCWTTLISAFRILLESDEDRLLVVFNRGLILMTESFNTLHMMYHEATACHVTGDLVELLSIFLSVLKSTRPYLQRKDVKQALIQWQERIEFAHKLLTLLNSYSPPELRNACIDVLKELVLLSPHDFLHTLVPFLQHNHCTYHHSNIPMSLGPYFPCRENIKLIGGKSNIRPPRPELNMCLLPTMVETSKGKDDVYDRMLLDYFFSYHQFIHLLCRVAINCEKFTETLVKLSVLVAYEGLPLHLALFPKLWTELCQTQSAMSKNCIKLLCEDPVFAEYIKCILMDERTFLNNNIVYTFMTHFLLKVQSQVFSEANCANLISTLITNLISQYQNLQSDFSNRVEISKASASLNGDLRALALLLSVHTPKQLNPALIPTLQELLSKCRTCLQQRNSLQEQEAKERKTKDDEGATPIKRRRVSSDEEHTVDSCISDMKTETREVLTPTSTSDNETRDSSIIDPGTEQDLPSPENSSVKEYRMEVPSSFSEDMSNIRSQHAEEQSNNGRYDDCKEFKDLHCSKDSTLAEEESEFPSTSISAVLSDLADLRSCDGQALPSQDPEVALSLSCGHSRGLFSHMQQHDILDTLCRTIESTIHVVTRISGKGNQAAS
Outline: (§1)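 Labelled DUBs from HEK293T lysate were NeutrAvidin-enriched, digested with LysC and trypsin, and run by diaPASEF LC-MS/MS. Before that, each 495 µg sample in Tris/CHAPS/IGEPAL buffer with protease inhibitors was treated in triplicate with fragment at 200 µM or vehicle for 3 h, then with Biotin-Ahx-Ub-VS at 0.5 µM final for 1 h. Values are average log2 ratios of fragment over vehicle by unpaired t-test, based on global-median-normalised Spectronaut label-free quantities from proteins with ≥2 unique peptides.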

USP36 = target: T1, USP36 (UniProt Q9P275)
T1 sequence (whole entry): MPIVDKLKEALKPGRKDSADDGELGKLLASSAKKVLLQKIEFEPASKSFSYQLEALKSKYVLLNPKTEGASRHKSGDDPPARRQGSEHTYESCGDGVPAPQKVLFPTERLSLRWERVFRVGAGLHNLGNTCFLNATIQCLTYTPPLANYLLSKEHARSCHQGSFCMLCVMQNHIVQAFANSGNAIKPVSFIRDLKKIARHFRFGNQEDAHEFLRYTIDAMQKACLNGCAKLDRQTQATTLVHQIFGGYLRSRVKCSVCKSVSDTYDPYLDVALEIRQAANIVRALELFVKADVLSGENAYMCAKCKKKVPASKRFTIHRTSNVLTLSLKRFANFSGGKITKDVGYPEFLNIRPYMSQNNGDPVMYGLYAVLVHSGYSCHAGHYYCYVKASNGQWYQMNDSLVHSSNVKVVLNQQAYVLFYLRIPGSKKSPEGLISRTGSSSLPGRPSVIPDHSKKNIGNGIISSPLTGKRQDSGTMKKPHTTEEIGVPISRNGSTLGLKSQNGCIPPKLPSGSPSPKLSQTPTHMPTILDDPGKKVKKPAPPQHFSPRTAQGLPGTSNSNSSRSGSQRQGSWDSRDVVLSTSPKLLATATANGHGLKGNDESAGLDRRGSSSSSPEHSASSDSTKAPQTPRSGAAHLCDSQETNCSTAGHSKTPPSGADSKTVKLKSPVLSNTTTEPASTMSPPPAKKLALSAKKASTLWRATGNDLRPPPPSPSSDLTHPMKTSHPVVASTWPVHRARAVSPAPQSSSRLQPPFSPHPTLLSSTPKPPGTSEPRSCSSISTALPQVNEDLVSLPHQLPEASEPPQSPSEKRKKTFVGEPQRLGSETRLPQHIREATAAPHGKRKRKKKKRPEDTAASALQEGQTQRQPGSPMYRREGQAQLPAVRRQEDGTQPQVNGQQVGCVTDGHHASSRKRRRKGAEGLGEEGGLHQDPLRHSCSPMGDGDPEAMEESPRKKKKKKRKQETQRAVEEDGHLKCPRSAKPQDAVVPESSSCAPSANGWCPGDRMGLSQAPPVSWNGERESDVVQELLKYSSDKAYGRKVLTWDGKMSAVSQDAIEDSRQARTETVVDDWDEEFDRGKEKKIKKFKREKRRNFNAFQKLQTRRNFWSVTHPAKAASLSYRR
Outline: as §1

USP38 = target: T2, USP38 (UniProt Q8NB14)
T2 sequence (whole entry): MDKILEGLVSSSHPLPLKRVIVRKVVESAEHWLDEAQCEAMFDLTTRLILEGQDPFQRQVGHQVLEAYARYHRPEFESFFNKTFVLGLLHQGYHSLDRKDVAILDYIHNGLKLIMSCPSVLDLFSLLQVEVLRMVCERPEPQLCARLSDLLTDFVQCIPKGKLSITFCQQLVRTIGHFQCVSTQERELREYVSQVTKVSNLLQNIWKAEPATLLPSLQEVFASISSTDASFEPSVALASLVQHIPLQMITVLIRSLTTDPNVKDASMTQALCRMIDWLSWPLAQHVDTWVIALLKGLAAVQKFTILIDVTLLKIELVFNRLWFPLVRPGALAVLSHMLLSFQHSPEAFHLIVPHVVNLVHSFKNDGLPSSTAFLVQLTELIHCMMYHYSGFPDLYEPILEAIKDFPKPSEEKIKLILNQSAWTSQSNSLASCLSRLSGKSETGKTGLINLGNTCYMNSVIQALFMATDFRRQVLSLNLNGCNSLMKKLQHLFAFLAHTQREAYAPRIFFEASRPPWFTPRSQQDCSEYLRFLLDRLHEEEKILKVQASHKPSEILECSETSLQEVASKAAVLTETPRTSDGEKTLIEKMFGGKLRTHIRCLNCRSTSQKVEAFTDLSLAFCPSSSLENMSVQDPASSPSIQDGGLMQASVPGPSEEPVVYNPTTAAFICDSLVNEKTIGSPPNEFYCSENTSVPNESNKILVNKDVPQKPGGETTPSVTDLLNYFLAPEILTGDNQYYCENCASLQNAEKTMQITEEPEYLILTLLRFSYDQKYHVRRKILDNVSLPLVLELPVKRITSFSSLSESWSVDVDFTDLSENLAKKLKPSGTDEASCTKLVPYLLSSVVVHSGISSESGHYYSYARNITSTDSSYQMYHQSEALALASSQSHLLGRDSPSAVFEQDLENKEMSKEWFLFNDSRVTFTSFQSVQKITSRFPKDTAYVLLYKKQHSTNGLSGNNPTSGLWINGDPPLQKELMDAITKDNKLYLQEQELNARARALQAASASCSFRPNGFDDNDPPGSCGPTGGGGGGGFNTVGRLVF
Outline: as §1

USP39 = target: T3, USP39 (UniProt Q53GS9)
T3 sequence (whole entry): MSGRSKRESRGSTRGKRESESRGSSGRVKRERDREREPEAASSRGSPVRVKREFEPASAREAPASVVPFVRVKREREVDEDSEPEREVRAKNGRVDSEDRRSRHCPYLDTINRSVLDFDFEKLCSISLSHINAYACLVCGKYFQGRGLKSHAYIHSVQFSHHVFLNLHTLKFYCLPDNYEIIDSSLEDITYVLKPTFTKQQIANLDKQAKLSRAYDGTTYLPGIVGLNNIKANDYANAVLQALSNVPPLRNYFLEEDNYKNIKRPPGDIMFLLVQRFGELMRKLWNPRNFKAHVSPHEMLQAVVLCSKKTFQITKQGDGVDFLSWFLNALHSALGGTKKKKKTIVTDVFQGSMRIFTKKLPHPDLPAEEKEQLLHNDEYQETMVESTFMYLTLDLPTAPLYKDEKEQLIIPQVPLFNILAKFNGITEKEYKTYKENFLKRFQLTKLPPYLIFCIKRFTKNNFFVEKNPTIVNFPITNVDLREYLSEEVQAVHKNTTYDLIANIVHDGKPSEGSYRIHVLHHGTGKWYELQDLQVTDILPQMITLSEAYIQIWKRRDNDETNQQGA
Outline: as §1

USP4 = target: T4, USP4 (UniProt Q13107)
T4 sequence (whole entry): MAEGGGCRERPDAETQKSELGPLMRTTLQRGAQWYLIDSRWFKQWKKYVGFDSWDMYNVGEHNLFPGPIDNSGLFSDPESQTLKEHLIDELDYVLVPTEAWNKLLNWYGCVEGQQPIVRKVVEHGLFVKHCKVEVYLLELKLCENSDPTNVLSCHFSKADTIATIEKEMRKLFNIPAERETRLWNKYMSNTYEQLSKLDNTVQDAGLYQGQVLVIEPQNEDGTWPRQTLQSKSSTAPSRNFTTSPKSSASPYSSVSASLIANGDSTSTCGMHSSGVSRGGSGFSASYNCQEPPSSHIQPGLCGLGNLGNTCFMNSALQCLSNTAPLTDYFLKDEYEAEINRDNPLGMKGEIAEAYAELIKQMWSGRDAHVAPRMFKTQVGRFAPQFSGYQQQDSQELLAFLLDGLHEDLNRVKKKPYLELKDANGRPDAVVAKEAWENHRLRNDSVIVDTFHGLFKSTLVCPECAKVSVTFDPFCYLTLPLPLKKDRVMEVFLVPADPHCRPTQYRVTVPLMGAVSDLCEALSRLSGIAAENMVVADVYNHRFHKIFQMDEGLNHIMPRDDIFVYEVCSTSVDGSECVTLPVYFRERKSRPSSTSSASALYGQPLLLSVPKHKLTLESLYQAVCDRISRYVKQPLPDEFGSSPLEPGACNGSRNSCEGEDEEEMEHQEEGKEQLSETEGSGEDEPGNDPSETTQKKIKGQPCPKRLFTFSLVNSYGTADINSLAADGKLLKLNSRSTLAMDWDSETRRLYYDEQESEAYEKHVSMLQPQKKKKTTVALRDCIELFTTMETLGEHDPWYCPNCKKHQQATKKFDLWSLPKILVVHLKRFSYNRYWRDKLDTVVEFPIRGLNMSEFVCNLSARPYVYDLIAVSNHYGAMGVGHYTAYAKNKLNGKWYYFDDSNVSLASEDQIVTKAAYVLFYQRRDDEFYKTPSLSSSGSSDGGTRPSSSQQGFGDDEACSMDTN
Outline: as §1

Measured: log2 ratio of Biotin-Ahx-Ub-VS probe labelling

O=C(CCl)NCc1cccc(F)c1
inactive: USP34 -0.0351 | USP36 -0.312 | USP38 0.0703 | USP39 -0.114 | USP4 -0.0159
